According to PMC4336329 (PLoS ONE, 2015):
Screen size: about 310,000 compounds; about 14,000 (4.5%) showed an effect of 50% or more. Effects have a minus sign here. The sample as a whole holds a higher share of strong results than the screen did.

target: human ether-à-go-go-related gene (hERG) potassium channel (human, UniProt Q12809); test: primary screen, population patch clamp on CHO cells stably expressing hERG; higher = less effect of the substance
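Further: peak tail current of the secondary pulse compared with the same well before compound.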

Sequence of human ether-à-go-go-related gene (hERG) potassium channel (Q12809 whole entry, looked up): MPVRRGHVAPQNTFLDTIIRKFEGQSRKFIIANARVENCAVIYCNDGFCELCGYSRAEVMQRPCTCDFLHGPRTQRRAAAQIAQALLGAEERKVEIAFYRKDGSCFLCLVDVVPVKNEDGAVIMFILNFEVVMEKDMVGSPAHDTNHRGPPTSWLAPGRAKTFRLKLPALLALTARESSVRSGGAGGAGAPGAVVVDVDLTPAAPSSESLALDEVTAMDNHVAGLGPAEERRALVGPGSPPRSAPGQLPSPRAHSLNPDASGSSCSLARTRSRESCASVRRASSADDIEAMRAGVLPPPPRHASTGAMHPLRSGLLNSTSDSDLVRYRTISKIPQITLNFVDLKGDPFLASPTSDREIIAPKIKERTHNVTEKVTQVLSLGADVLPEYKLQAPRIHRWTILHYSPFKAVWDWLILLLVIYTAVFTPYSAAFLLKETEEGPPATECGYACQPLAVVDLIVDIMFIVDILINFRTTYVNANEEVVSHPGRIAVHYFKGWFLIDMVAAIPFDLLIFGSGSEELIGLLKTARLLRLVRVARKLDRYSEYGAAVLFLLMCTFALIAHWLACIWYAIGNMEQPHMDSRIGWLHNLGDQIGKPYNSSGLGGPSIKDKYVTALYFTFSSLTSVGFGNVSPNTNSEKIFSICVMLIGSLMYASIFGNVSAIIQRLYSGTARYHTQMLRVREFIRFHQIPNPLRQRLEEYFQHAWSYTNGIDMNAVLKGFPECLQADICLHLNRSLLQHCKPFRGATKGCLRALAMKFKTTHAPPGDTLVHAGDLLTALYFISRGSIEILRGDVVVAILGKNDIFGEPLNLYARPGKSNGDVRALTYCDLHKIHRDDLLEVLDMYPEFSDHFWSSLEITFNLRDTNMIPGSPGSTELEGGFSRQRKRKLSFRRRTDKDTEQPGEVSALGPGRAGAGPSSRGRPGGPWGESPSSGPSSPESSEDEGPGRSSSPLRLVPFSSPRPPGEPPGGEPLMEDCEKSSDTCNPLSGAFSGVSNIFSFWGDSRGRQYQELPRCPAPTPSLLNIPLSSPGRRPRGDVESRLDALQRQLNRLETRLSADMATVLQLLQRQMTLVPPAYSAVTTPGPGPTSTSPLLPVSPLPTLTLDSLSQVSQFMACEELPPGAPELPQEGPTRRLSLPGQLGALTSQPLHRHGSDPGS

| Structure (SMILES) | hERG current change (%, negative = inhibition) at 10uM [%] |
| --- | --- |
| COc1ccc(/C=C/C(=O)Nc2cc(S(=O)(=O)N3CCOCC3)ccc2N2CCCC2)cc1OC | -40.3 |
| CCOC(=O)c1sc(=S)n(C)c1NC(=O)c1ccc(OC)cc1 | 17.4 |
| CCN(CC(=O)Nc1c(F)cccc1F)C(=O)c1ccc(S(=O)(=O)NCc2ccco2)cc1 | 8.72 |
| CCc1c(C)nc2cc(-c3cc(OC)cc(OC)c3)nn2c1N1CCCC1 | -2.11 |
| CC1CCC(C(C)C)C(OCC(O)CNC(C)c2ccccc2)C1.Cl (centres unmarked) | 0.875 |
| O=C(O)c1cnn(-c2ccccc2)c1-n1cccc1 | 9 |
| O=C(COC(=O)/C=C/c1ccc(F)cc1)NCc1cccs1 | 8.26 |
| CCOc1ccc(-c2c(C)n([O-])c3c([n+]2=O)CCCC3)cc1 | -1.2 |
| CCOC(=O)N1CCN(C(=O)c2ccc(C)c(S(=O)(=O)N3CCCCC3)c2)CC1 | -46 |
| CC(=O)N1CCN(C(=S)c2ccc([N+](=O)[O-])cc2)CC1 | -3.4 |
| O=C(NCc1n[nH]c(=S)n1-c1cccc(C(F)(F)F)c1)c1ccc(S(=O)(=O)N2CCCCC2)cc1 | 16.5 |
| O=C(CSc1nc2ccccc2c(=O)n1CCCN1CCOCC1)Nc1ccc2c(c1)OCO2 | -43.6 |
| Cc1sc2ncnc(N3CCC(C(=O)Nc4ccc(C#N)c(Cl)c4)CC3)c2c1C | -7.2 |
| CCCCCCCC(=O)Nc1cc(C(=O)NCc2ccc(C)cc2)ccc1N1CCC2(CC1)CC(c1cccc(Br)c1)=NO2 | 2.8 |
| COc1ccc(-n2c3c(cc(C(=O)N4CCC(C)CC4)c2=O)C(=O)CC(C)(C)C3)cc1 | -2.69 |
| COc1cccc(OCc2cc(C(=O)N3CCN(C)C(c4ccccc4)C3)no2)c1 (centres unmarked) | -6.09 |
| Cc1ccc(/C=C2\SC(N3CCCC3)=NC2=O)cc1 | -22.4 |
| Cn1c(=O)c2c(SCC(N)=O)nc(CC(C)(C)C)nc2n(C)c1=O | -10.5 |
| C/C(N)=C(/C#N)C(=O)COC(=O)CC1CCCC1 | -2.15 |
| CCOc1ccc(OCCC(=O)N2CCN(S(=O)(=O)c3cccc(F)c3)CC2)cc1 | -62.4 |
| Brc1ccc2c(c1)C(OC1CN3CCC1CC3)c1ccccc1CS2.O=C(O)/C=C\C(=O)O (centres unmarked) | -71.4 |
| CN(CC(=O)Nc1ccc(Cl)cc1)C(=O)CNC(=O)Cc1cccc2ccccc12 | 20.1 |

| Structure (SMILES) | hERG current change (%, negative = inhibition) at 10uM [%] |
| --- | --- |
| Br.N=c1n(CCN2CCOCC2)c2ccccc2n1CC(=O)c1cccc([N+](=O)[O-])c1 | -42.2 |
| Cl.OC(COCCC12CC3CC(CC(C3)C1)C2)CN1CCCC1 (centres unmarked) | -30.3 |
| CCN(CC)CC(O)CN(c1ccccc1)S(=O)(=O)c1ccc2ccccc2c1.Cl (centres unmarked) | -80.2 |
| CC(C)(O)C#Cc1ccc(C(=O)NCCc2ccc(S(N)(=O)=O)cc2)cc1 | 13.6 |
| CCN(CC1CCCO1)C(=O)c1cc(COc2ccc(OC)cc2Cl)on1 (centres unmarked) | -5.59 |
| Cc1ccc2[nH]c(O)c(N=NC(=O)CCc3ccccc3)c2c1Br | 10.5 |
| O=C(Nc1cc(S(=O)(=O)N2CCCCC2)ccc1Cl)c1ccc(F)cc1 | -8.99 |
| COc1ccc(NC(=O)CN2CCN(S(=O)(=O)N(C)C)CC2)cc1 | -4.55 |
| COc1ccc(CCNC(=O)c2cc3c(=O)n4cccc(C)c4nc3n(Cc3ccco3)c2=N)cc1OC | -80.9 |
| CCOC(=O)c1ccc2nc(C)cc(Nc3cccc(C(=O)O)c3)c2c1 | 5.41 |
| COCn1c(-c2ccccc2)nc2ccccc21 | -5.43 |
| COc1ccc(C(=O)NCC(=O)N/N=C(C)\C=C\c2ccccc2)cc1OC | -19.3 |
| COc1cc(CNCc2ccc(OC)cc2OC)cc(OC)c1.O=C(O)C(=O)O | -29.5 |
| CCc1cc(C(=O)N2CCN(c3ccccc3OC)CC2)sc1C | -15 |
| CCOc1ccccc1C1CC(=O)Nc2cc3c(cc21)OCCO3 (centres unmarked) | -2.02 |
| CC1CCCCN1Cc1c(O)ccc2c(=O)c(-c3nc4ccccc4s3)c(N)oc12 (centres unmarked) | -60.6 |
| COc1ccc(OCC(O)Cn2c(=N)n(Cc3ccccc3)c3ccccc32)cc1.Cl (centres unmarked) | -73.5 |
| COc1ccc(OCc2nnc(SCC(=O)NCc3ccco3)o2)cc1 | -14.4 |
| Cc1cnc(NC2=NCCC2)s1 | 5.05 |
| Nc1ccccc1Nc1ccncc1[N+](=O)[O-] | 20 |
| O=C(c1cccc(C(=O)N2CCN(c3ccc(F)cc3)CC2)c1)N1CCN(c2ccc(F)cc2)CC1 | -72.5 |
| O=C(C[n+]1cc(-c2ccccc2)n2c1CCC2)Nc1nc(-c2ccccc2)cs1.[Cl-] | -35.1 |

| Structure (SMILES) | hERG current change (%, negative = inhibition) at 10uM [%] |
| --- | --- |
| Br.Cc1ccccc1Cn1c(=N)n(CC(=O)c2ccco2)c2ccccc21 | -65 |
| O=c1c2ccccc2nc(Cc2ccccc2)n1-c1ccccc1 | -20.9 |
| CCC(C)(C)n1c(=O)[nH]c2c(c1=O)CCC2 | 6.59 |
| CC(C)C(NC(=O)c1ccccc1F)C(=O)OCC(=O)c1ccc(F)cc1 (centres unmarked) | -9.49 |
| CC(=O)Nc1ccc(S(=O)(=O)NCc2nnnn2-c2ccc(F)cc2)cc1 | 3.41 |
| Cc1cccn2c(=O)c3cc(C(=O)NCCN4CCOCC4)c(=N)n(CCN4CCOCC4)c3nc12 | 18.5 |
| CCc1nnc(SCc2ccc(OC(C)C)cc2)n1N | 9.36 |
| Cc1ccc(S(=O)(=O)NNC(=S)Nc2ccccc2)cc1 | 3.05 |
| Cc1cc(C)c2nc(N(CCCN(C)C)C(=O)c3ccc(S(=O)(=O)N4CC(C)OC(C)C4)cc3)sc2c1.Cl (centres unmarked) | -33.7 |
| CCOc1ccc(S(=O)(=O)N(CC)CC)cc1NC(=O)CSCc1c(C)noc1C | -67.2 |
| Cc1ccccc1N1CC(C(=O)O)CC1=O (centres unmarked) | 14.1 |
| Nc1nc(-c2ccc(Cl)cc2)nn1C(=O)c1ccco1 | 23.3 |
| CC(NCc1ccc(Cl)cc1)C(O)c1ccccc1.Cl (centres unmarked) | 0.613 |
| Cc1nn(-c2ccccc2)c(C)c1CN(C)C(=O)c1ccc(S(=O)(=O)NCc2ccco2)cc1 | -21.2 |
| Cc1cc(Br)ccc1OCCN1CCCC1.O=C(O)C(=O)O | -36.8 |
| Cc1n[nH]c(C)c1CCCCOc1ccc([N+](=O)[O-])cc1 | -16.4 |
| O=C1NC(=O)C(=Cc2ccc(N3CCN(C(=O)c4ccccc4)CC3)c([N+](=O)[O-])c2)C(=O)N1 | -67.1 |
| COc1cc(C(=O)N2CCN(C(=O)c3ccccc3)CC2)cc(OC)c1OC | 8.49 |
| Cc1nnc(SCC2=C(C(=O)O)N3C(=O)C(NC(=O)Cn4ncc(Cl)c4C)C3SC2)s1 (centres unmarked) | 26.9 |
| COCCN(C(=S)Nc1ccc(C(C)C)cc1)C(C)c1cccs1 (centres unmarked) | 8.26 |
| COc1cccc(-c2nn3c(-c4cc(C)[nH]n4)nnc3s2)c1 | -57.5 |
| CC(C)(C)c1ccc(OCC(=O)N(Cc2cccs2)C2CCS(=O)(=O)C2)cc1 (centres unmarked) | -54.2 |

| Structure (SMILES) | hERG current change (%, negative = inhibition) at 10uM [%] |
| --- | --- |
| CCC(CC)CN1C(Nc2ccccc2)=NC[C@@H]1CC(C)C | -58.2 |
| O=C(NCc1ccco1)/C(=C/C=C/c1ccccc1)NC(=O)c1ccco1 | -36.4 |
| CCOC(=O)c1cnc2ccc(C(=O)OC)cc2c1NCCCN1CCOCC1 | -60.5 |
| c1ccc(-c2nc(N3CCNCC3)nc3ccccc23)cc1 | -65.2 |
| OCCC1CN(Cc2nc(-c3ccc(F)cc3)cs2)CCN1CCc1ccccc1 (centres unmarked) | -80.6 |
| COc1ccc(OC)c(NC(=O)CSc2nc3ccccc3c(=O)n2CC2CCCO2)c1 (centres unmarked) | -41.2 |
| CN(C(=O)COC(=O)CSc1ccc(C(N)=O)cc1[N+](=O)[O-])C1CCS(=O)(=O)C1 (centres unmarked) | -11.4 |
| CCOC(=O)C1CCCN(CCC(=O)Nc2ccccc2C)C1.Cl (centres unmarked) | 12.5 |
| O=C(Nc1ccc(N2CCOCC2)c2nonc12)C1CCCC1 | 3.34 |
| CN1CCN(CCCNC(=O)c2ccc(CSCc3cccc(Cl)c3)o2)CC1 | -40.2 |
| CCC1CCCCN1C(=O)c1ccc(OC2CCN(C(=O)COC)CC2)cc1 (centres unmarked) | 6.08 |
| CCN1CCN(c2nn3c(=O)c4ccccc4nc3c3ccccc23)CC1 | -72.7 |
| CCOC(=O)c1[nH]c2ccc(Br)cc2c1NC(=O)CCN1CCN(C(=O)OCC)CC1 | -44 |
| CCN(c1ccccc1)S(=O)(=O)c1ccc(C(=O)N(C)CCc2ccc(OC)c(OC)c2)cc1 | -13.8 |
| COc1ccccc1CNC(=O)CN1CCC(NC(=O)c2ccccc2F)CC1.Cl | -14.5 |
| Cc1ccc(C(=O)CSc2nnc(-c3cccnc3)n2N)cc1 | -15.2 |
| COc1ccc(CCN(C)C/C=C/c2ccccc2)cc1OC | -64.6 |
| COc1ccc(-c2cc(C(=O)N3CCN(S(=O)(=O)c4ccccc4)CC3)[nH]n2)cc1 | 8.23 |
| CCNC(=O)N1CCCC(C(=O)c2ccc(OC)c(OC)c2)C1 (centres unmarked) | 20.8 |
| Cc1nc2nc(-c3ccc(F)cc3)cn2nc1C | 7.58 |
